Test results reported in PubChem BioAssay (Tox21).
Unmarked numbers belong to inactive results. Records with an inconclusive call do not appear. Where a call stands in place of a potency, no number is given. The source made the active and inactive calls. Calls follow the shape of the dose curve; as a rule, active = well fitted curve in the direction sought with a large enough effect in the repeat runs; inconclusive = weak or mixed curves; inactive = no such curve, though single readings can be large; an effect the other way counts as inactive or inconclusive.

Tests used:
[1] = A CellTox Green Cytotoxicity Assay to monitor cytotoxicity in HEK293 cells - 40 hour (AID 1224871); also: nearly all actives have a fitted effect of over 45% in size; also: potency is read from the fitted curve at half-maximal effect
How it was run: (§1)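 Cytotoxicity was tracked continuously in HEK293 cells by a DNA-binding dye excluded from viable cells. Compounds were transferred in DMSO 5 h after seeding; fluorescence was recorded at intervals up to 40 h.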

[2] = qHTS RealTime-Glo MT Cell Viability Assay in HEK293 cells - 16 hour (AID 1224872); also: top concentration of the series differs between compounds; nearly all actives have a fitted effect of over 50% in size
How it was run: (§2)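 HEK293 cells were seeded at 600 cells/well together with NanoLuc luciferase and cell-permeant prosubstrate, preincubated 5 h at 37 C/5% CO2, then given compound in DMSO by pintool. Luminescence from viable-cell prosubstrate reduction was read repeatedly over 40 h.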

[3] = qHTS RealTime-Glo MT Cell Viability Assay in HepG2 cells - 8 hour (AID 1224873); also: nearly all actives have a fitted effect of over 55% in size
How it was run: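 HepG2 cells (600/well) mixed with RealTime-Glo MT reagent, settled 5 h at 37 C/5% CO2 before compound addition. Nonlytic NanoLuc luminescence from viable-cell prosubstrate reduction read repeatedly during 40 h treatment at 37 C.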

[4] = qHTS RealTime-Glo MT Cell Viability Assay in HEK293 cells - 40 hour (AID 1224874); settings: RealTime-Glo luminescence; max response: active compounds read low; also: nearly all actives have a fitted effect of over 50% in size
How it was run: (§3)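 Nonlytic bioluminescent viability monitoring. HEK293 at 600 cells/well with reagent; 5 h settle; compound transfer by pintool; plates held at 37 C and read at set time points.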

[5] = A CellTox Green Cytotoxicity Assay to monitor cytotoxicity in HEK293 cells - 24 hour (AID 1224875); also: nearly all actives have a fitted effect of over 45% in size; also: potency is read from the fitted curve at half-maximal effect
How it was run: as §1

[6] = A CellTox Green Cytotoxicity Assay to monitor cytotoxicity in HepG2 cells - 16 hour (AID 1224876); also: nearly all actives have a fitted effect of over 45% in size; also: potency is read from the fitted curve at half-maximal effect
How it was run: (§4)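 Real-time, homogeneous cytotoxicity readout: dead-cell DNA staining by CellTox Green in HepG2 monolayers, fluorescence measured at timed intervals up to 40 h of continuous compound exposure.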

[7] = qHTS RealTime-Glo MT Cell Viability Assay in HepG2 cells - 32 hour (AID 1224877); also: nearly all actives have a fitted effect of over 55% in size
How it was run: (§5)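 HepG2 cells were seeded at 600 cells/well together with NanoLuc luciferase and a cell-permeant prosubstrate, preincubated 5 h at 37 C/5% CO2, then pin-dosed with compounds in DMSO. Nonlytic luminescence from viable cells was read at each time point.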

[8] = A CellTox Green Cytotoxicity Assay to monitor cytotoxicity in HepG2 cells - 24 hour (AID 1224878); also: nearly all actives have a fitted effect of over 45% in size; also: potency is read from the fitted curve at half-maximal effect
How it was run: as §4

[9] = A CellTox Green Cytotoxicity Assay to monitor cytotoxicity in HepG2 cells - 40 hour (AID 1224879); also: nearly all actives have a fitted effect of over 40% in size; also: potency is read from the fitted curve at half-maximal effect
How it was run: as §4

[10] = qHTS RealTime-Glo MT Cell Viability Assay in HEK293 cells - 0 hour (AID 1224880)
How it was run: as §3

[11] = A CellTox Green Cytotoxicity Assay to monitor cytotoxicity in HEK293 cells - 32 hour (AID 1224881); also: nearly all actives have a fitted effect of over 40% in size; also: potency is read from the fitted curve at half-maximal effect
How it was run: as §1

[12] = A CellTox Green Cytotoxicity Assay to monitor cytotoxicity in HepG2 cells - 0 hour (AID 1224882); also: nearly all actives have a fitted effect of over 35% in size; also: potency is read from the fitted curve at half-maximal effect
How it was run: as §4

[13] = A CellTox Green Cytotoxicity Assay to monitor cytotoxicity in HepG2 cells - 32 hour (AID 1224883); also: nearly all actives have a fitted effect of over 50% in size; also: potency is read from the fitted curve at half-maximal effect
How it was run: as §4

[14] = A CellTox Green Cytotoxicity Assay to monitor cytotoxicity in HEK293 cells - 8 hour (AID 1224884); also: nearly all actives have a fitted effect of over 35% in size; also: potency is read from the fitted curve at half-maximal effect
How it was run: as §1

[15] = qHTS RealTime-Glo MT Cell Viability Assay in HepG2 cells - 16 hour (AID 1224885); also: nearly all actives have a fitted effect of over 50% in size
How it was run: as §5

[16] = qHTS RealTime-Glo MT Cell Viability Assay in HEK293 cells - 24 hour (AID 1224886)
How it was run: as §2

[17] = qHTS RealTime-Glo MT Cell Viability Assay in HEK293 cells - 8 hour (AID 1224887)
How it was run: as §3

[18] = A CellTox Green Cytotoxicity Assay to monitor cytotoxicity in HEK293 cells - 16 hour (AID 1224888); also: nearly all actives have a fitted effect of over 35% in size; also: potency is read from the fitted curve at half-maximal effect
How it was run: as §1

[19] = A CellTox Green Cytotoxicity Assay to monitor cytotoxicity in HepG2 cells - 8 hour (AID 1224890); also: nearly all actives have a fitted effect of over 45% in size; also: potency is read from the fitted curve at half-maximal effect
How it was run: as §4

[20] = qHTS RealTime-Glo MT Cell Viability Assay in HepG2 cells - 0 hour (AID 1224889); also: nearly all actives have a fitted effect of over 50% in size; also: potency is read from the fitted curve at half-maximal effect
How it was run: as §5

CCOP(=S)(OCC)SCSCC
Potency [1]: inactive | Potency [2]: inactive | Potency [3]: inactive | max response [4]: 1.39% | Potency [5]: inactive | Potency [6]: inactive | Potency [7]: inactive | Potency [8]: inactive | Potency [9]: inactive | Potency [10]: inactive | Potency [11]: inactive | Potency [12]: inactive | Potency [13]: inactive | Potency [14]: inactive | Potency [15]: inactive | Potency [16]: inactive | Potency [17]: inactive | Potency [18]: inactive | Potency [19]: inactive

COc1nn(C(=O)NS(=O)(=O)c2ccccc2OC(F)(F)F)c(=O)n1C
Potency [1]: 20 µM (active) | Potency [2]: inactive | Potency [3]: inactive | max response [4]: 12.6% | Potency [5]: 22.4 µM (active) | Potency [6]: 35.5 µM (active) | Potency [7]: inactive | Potency [8]: 39.9 µM (active) | Potency [9]: 39.9 µM (active) | Potency [10]: inactive | Potency [11]: 20 µM (active) | Potency [12]: 39.9 µM (active) | Potency [13]: 39.9 µM (active) | Potency [14]: 31.7 µM (active) | Potency [15]: inactive | Potency [16]: inactive | Potency [17]: inactive | Potency [18]: 22.4 µM (active) | Potency [20]: inactive | Potency [19]: 39.9 µM (active)

CCBr
Potency [1]: inactive | Potency [2]: inactive | Potency [3]: inactive | max response [4]: 6.85% | Potency [5]: inactive | Potency [6]: inactive | Potency [7]: inactive | Potency [8]: inactive | Potency [9]: inactive | Potency [10]: inactive | Potency [11]: inactive | Potency [12]: inactive | Potency [13]: inactive | Potency [14]: inactive | Potency [15]: inactive | Potency [16]: inactive | Potency [17]: inactive | Potency [18]: inactive | Potency [20]: inactive | Potency [19]: inactive

C[C@]12CC[C@H]3[C@@H](CCC4=CC(=O)CC[C@@H]43)[C@@H]1CC[C@@H]2OC(=O)CCC1CCCCC1
Potency [1]: inactive | Potency [2]: inactive | Potency [3]: inactive | max response [4]: -18.6% | Potency [5]: inactive | Potency [6]: inactive | Potency [7]: inactive | Potency [8]: inactive | Potency [9]: inactive | Potency [10]: inactive | Potency [11]: inactive | Potency [12]: inactive | Potency [13]: inactive | Potency [14]: inactive | Potency [15]: inactive | Potency [16]: inactive | Potency [17]: inactive | Potency [18]: inactive | Potency [20]: inactive | Potency [19]: inactive

C/C=C/C=O
Potency [1]: inactive | Potency [2]: inactive | Potency [3]: inactive | max response [4]: 5.18% | Potency [5]: inactive | Potency [6]: inactive | Potency [7]: inactive | Potency [8]: inactive | Potency [9]: inactive | Potency [10]: inactive | Potency [11]: inactive | Potency [12]: inactive | Potency [13]: inactive | Potency [14]: inactive | Potency [15]: inactive | Potency [16]: inactive | Potency [17]: inactive | Potency [18]: inactive | Potency [20]: inactive

C=CCC1([C@H](C)CCC)C(=O)NC(=O)NC1=O
Potency [1]: inactive | Potency [2]: inactive | Potency [3]: inactive | max response [4]: -11.9% | Potency [5]: inactive | Potency [6]: inactive | Potency [7]: inactive | Potency [8]: inactive | Potency [9]: inactive | Potency [10]: inactive | Potency [11]: inactive | Potency [12]: inactive | Potency [13]: inactive | Potency [14]: inactive | Potency [15]: inactive | Potency [16]: inactive | Potency [17]: inactive | Potency [18]: inactive | Potency [20]: inactive | Potency [19]: inactive

Nc1nc(N)nc(N)n1
Potency [1]: inactive | Potency [2]: inactive | Potency [3]: inactive | max response [4]: 14.5% | Potency [5]: inactive | Potency [6]: inactive | Potency [7]: inactive | Potency [8]: inactive | Potency [9]: inactive | Potency [10]: inactive | Potency [11]: inactive | Potency [12]: inactive | Potency [13]: inactive | Potency [14]: inactive | Potency [15]: inactive | Potency [16]: inactive | Potency [17]: inactive | Potency [18]: inactive | Potency [20]: inactive

Cn1sc(Cl)cc1=O
Potency [1]: inactive | Potency [2]: inactive | Potency [3]: inactive | max response [4]: -14% | Potency [5]: inactive | Potency [6]: inactive | Potency [7]: inactive | Potency [8]: inactive | Potency [9]: inactive | Potency [10]: inactive | Potency [11]: inactive | Potency [12]: inactive | Potency [13]: inactive | Potency [14]: inactive | Potency [15]: inactive | Potency [16]: inactive | Potency [17]: inactive | Potency [18]: inactive | Potency [20]: inactive

COC(=O)C(Br)CBr (stereo not given)
Potency [1]: inactive | Potency [2]: inactive | Potency [3]: inactive | max response [4]: -3.92% | Potency [5]: inactive | Potency [6]: inactive | Potency [7]: inactive | Potency [8]: inactive | Potency [9]: inactive | Potency [10]: inactive | Potency [11]: inactive | Potency [12]: inactive | Potency [13]: inactive | Potency [14]: inactive | Potency [15]: inactive | Potency [16]: inactive | Potency [17]: inactive | Potency [18]: inactive | Potency [20]: inactive

O=C(CBr)c1ccccc1
Potency [1]: inactive | Potency [2]: inactive | Potency [3]: inactive | max response [4]: 3.94% | Potency [5]: inactive | Potency [6]: inactive | Potency [7]: inactive | Potency [8]: inactive | Potency [9]: inactive | Potency [10]: inactive | Potency [11]: inactive | Potency [12]: inactive | Potency [13]: inactive | Potency [14]: inactive | Potency [15]: inactive | Potency [16]: inactive | Potency [17]: inactive | Potency [18]: inactive | Potency [20]: inactive | Potency [19]: inactive

COc1cc(Cl)c(OC)cc1Cl
Potency [1]: inactive | Potency [2]: inactive | Potency [3]: inactive | max response [4]: 1.87% | Potency [5]: inactive | Potency [6]: inactive | Potency [7]: inactive | Potency [8]: inactive | Potency [9]: inactive | Potency [10]: inactive | Potency [11]: inactive | Potency [12]: inactive | Potency [13]: inactive | Potency [14]: inactive | Potency [15]: inactive | Potency [16]: inactive | Potency [17]: inactive | Potency [18]: inactive | Potency [20]: inactive | Potency [19]: inactive

Clc1cc(Cl)c(Cl)c(Cl)c1
Potency [1]: inactive | Potency [2]: inactive | Potency [3]: inactive | max response [4]: -4.38% | Potency [5]: inactive | Potency [6]: inactive | Potency [7]: inactive | Potency [8]: inactive | Potency [9]: inactive | Potency [10]: inactive | Potency [11]: inactive | Potency [12]: inactive | Potency [13]: inactive | Potency [14]: inactive | Potency [15]: inactive | Potency [16]: inactive | Potency [17]: inactive | Potency [18]: inactive | Potency [20]: inactive | Potency [19]: inactive

CCCCCCCCCC(=O)O[C@H]1CC[C@H]2[C@@H]3CCC4=CC(=O)CC[C@@H]4[C@H]3CC[C@]12C
Potency [1]: inactive | Potency [2]: inactive | Potency [3]: inactive | max response [4]: 3.16% | Potency [5]: inactive | Potency [6]: inactive | Potency [7]: inactive | Potency [8]: inactive | Potency [9]: inactive | Potency [10]: inactive | Potency [11]: inactive | Potency [12]: inactive | Potency [13]: inactive | Potency [14]: inactive | Potency [15]: inactive | Potency [16]: inactive | Potency [17]: inactive | Potency [18]: inactive | Potency [20]: inactive | Potency [19]: inactive

CC(C)(Cl)[N+](=O)[O-]
Potency [1]: inactive | Potency [2]: inactive | Potency [3]: inactive | max response [4]: 2.49% | Potency [5]: inactive | Potency [6]: inactive | Potency [7]: inactive | Potency [8]: inactive | Potency [9]: inactive | Potency [10]: inactive | Potency [11]: inactive | Potency [12]: inactive | Potency [13]: inactive | Potency [14]: inactive | Potency [15]: inactive | Potency [16]: inactive | Potency [17]: inactive | Potency [18]: inactive | Potency [20]: 6.19 µM (active) | Potency [19]: inactive
